The results in this text go back to PubChem BioAssay AID1346428 (National Center for Advancing Translational Sciences (NCATS), 2018).

The structures appear in SMILES notation. Among all 48,000 compounds or so, about 1,200 (2.5%) were called active. About 2% were inconclusive and are not listed.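 How the source made its calls: active means activation of at least 60% and not above a set upper limit (about 1 call in 100 departs from these limits); inconclusive means activation of 40% to 60%, or above that upper limit; inactive means activation under 40%.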 What follows is part of a selection rich in actives, with near analogues and random picks from the rest.

Probable G-protein coupled receptor 32 (Homo sapiens), sequence (O75388 whole entry, looked up): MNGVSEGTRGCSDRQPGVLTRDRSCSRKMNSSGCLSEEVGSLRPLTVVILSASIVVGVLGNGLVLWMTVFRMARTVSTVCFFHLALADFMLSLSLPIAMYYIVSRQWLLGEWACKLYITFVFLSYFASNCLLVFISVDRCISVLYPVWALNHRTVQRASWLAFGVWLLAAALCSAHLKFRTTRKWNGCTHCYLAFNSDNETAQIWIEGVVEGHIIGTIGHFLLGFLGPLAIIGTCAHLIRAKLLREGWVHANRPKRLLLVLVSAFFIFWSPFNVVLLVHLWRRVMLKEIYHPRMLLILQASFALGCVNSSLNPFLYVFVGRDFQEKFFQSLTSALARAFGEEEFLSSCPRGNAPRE

The target of this experiment is Probable G-protein coupled receptor 32 (Homo sapiens) (UniProt O75388). Briefly: qHTS for Agonists of Human Resolvin D1 Receptor DRV1. The following applies: CHO-K1 GPR32 beta-arrestin PathHunter luminescence, 90 min; at 76.9 µM; active compounds read high; zero percent set by DMSO-only wells. An excerpt:
Endogenous resolution of inflammation is known to be transduced through various GPCRs and their natural mediators of lipid nature. Resolvin D1 (RvD1) is one of the active players in resolution of acute inflammation through regulation of anti-inflammatory pathways; it is known to enhance phagocytosis of human macrophages, limits neutrophils infiltration, etc. […] The search for GPR32-activating small molecules with anti-inflammatory effects similar to its natural omega-3 derivative ligand in order to use them as research tools for further studies of inflammation and its resolution was the goal of this screening project. For primary screening assay, we used CHO-K1 GPR32 beta-arrestin cell line (DiscoveRx, #93-0321C2A) and the PathHunter(R) beta-Arrestin Assay (DiscoveRx) which measures recruitment of beta-arrestin to the GPR32 and generates chemiluminescent signal. These engineered cells stably transfected with GPR32 co-express GPR32-fused small 42-amino acid fragment of beta-Gal called ProLinktrade mark, and […] -tagged beta-Arrestin fusion protein. When GPR32 is activated by a ligand, it stimulates binding of beta -Arrestin to ProLink-tagged GPR32, and two parts of beta-Gal complement forming a functional enzyme. Upon substrate (PathHunter(R) Detection reagent) addition, beta-Gal hydrolyzes it and generates a chemiluminescent signal.
The cells were thawed and plated in thawing media containing F-12 HAM (Invitrogen, #11765-054), 10% FBS (Invitrogen, #10082), 1x Glutamine, and 1x Pen/Strep onto the 175-mm flask for 24 hours. Then, thawing media was replaced with Growth media which contains 800microg/mL Geneticin (Invitrogen, #10131) and 300microg/mL Hygromycin B (Invitrogen, #10687) in addition to described above. For the assay, the cells were harvested at ~80% confluent stage with Cell Dissociation buffer (Gibco, #13151), and seeded at 2,500 cells/ 3microL/well in assay media (PathHunter(R) Cell Plating Reagent, DiscoverX, #93-0563R1B) using MultiDrop Combi dispenser (Thermo Scientific, Logan, UT) onto white solid bottom tissue culture-treated 1536-well plates (Greiner # 789173-F) and allowed to attach overnight at 37 degrees C, 95% humidity, 5% CO2, . Next, 23nL/well of compound solutions in DMSO were added with a Pin Tool (Kalypsis, San Diego, CA) to the assay plates. As the basal control (EC0), 23 nL/well of DMSO was used on each plate. The cells were incubated in the presence of compounds or DMSO for 90 minutes at 37 degrees C, 5% CO2. Subsequently, 1.5microL/well of PathHunter(R) Detection Reagent prepared per the manufacturer's instructions was added to the assay plates with BioRAPTR FRDtrade mark dispenser (Beckman Coulter, San Francisco, CA) and incubated for 1 hour at ambient temperature prior to the measurement of the luminescent signal on ViewLux(R) uHTS Microplate Imager (Perkin Elmer, Waltham, MA).
As to `CCC(C)c1ccc2oc(-c3ccc(NC(=O)c4cc5ccccc5o4)cc3)nc2c1` (stereo not given), the activation was -0.177% (inactive). Take `CCOc1ccc(C2CC(=O)c3c([nH]c(C(=O)OCc4ccccc4)c3C)C2)cc1` (stereo not given): the activation was 49.1% (inactive). On to `CCC(Sc1nnc(-c2ccc(OC)cc2)c(-c2ccc(OC)cc2)n1)C(=O)NC1CCCCC1` (stereo not given), for which the activation is -11.5% (inactive). In the case of `CCCOC(=O)c1c(NC(=O)c2cc3nc(-c4ccc(OC)cc4)cc(C(F)(F)F)n3n2)sc2c1CCCC2`, the activation is 16% (inactive).

For the molecule `Cc1cccc(N2CCN(C(=O)c3cnc(N4CCCC4)nc3C)CC2)c1C`, the activation was 36.6% (inactive). The figure for `CC(=O)c1ccc(S(=O)(=O)N2CCC(Oc3ccc(-n4cnnn4)cc3)CC2)cc1` is -8.41% (inactive). The figure for `CCOC(=O)c1ccc(NC(=O)C2CCN(S(=O)(=O)c3ccc4c(c3)CCCC(=O)N4)CC2)cc1` is 68.9% (active); for `O=C(c1cnn(-c2ccc(F)cc2)c1-n1cccc1)N1CCN(c2ccc(F)cc2)CC1` it is 19% (inactive). The figure for `COc1cccc(Cn2c(SCc3ccc(C(=O)N4CCCCC4)cc3)nc3ccncc32)c1` is 30.7% (inactive); for `COc1cc(CNCCSc2nnnn2C)ccc1OCc1c(F)cccc1Cl` it is 14.1% (inactive); for `COc1ccc(CCC(=O)NCCc2csc(-c3ccc(Cl)cc3)n2)cc1` it is 65.3% (active).

Consider `COc1ccccc1N1CCN(CCCNC(=O)c2cnn(-c3ccccc3Cl)c2C2CCN(C(=O)OC(C)(C)C)CC2)CC1`, for which the activation was -18.9% (inactive).

Consider `CC(C)Oc1ccc(NC(=O)c2cc3ccccc3o2)cc1`, for which the activation is 63.5% (active). Turning to `Cc1ccc(N(CC(=O)Nc2cc(C)cc(C)c2)S(=O)(=O)c2cccc3nonc23)cc1`, the activation is -3.71% (inactive).

Consider `COc1cccc(NC(=O)C2CCN(c3cc(C)nc4c(-c5ccc(Cl)cc5)c(C)nn34)CC2)c1`, for which the activation was -2.14% (inactive). The figure for `O=C(Nc1nnc(S(=O)(=O)N2CCCc3ccccc32)s1)c1cccc(F)c1` is 45.3% (inactive); for `O=C(Nc1cccc(-c2nc3ccccc3o2)c1)c1cccc(Br)c1` it is -18.9% (inactive). Take `Cc1ccc(O)c(NC(=O)CCS(=O)(=O)c2nc(-c3ccc4c(c3)OCO4)cc(C(F)(F)F)n2)c1`: the activation was -25.7% (inactive).

Turning to `Cc1ccc(C)c(Oc2c(C(F)(F)F)oc3c(CN4CCN(C)CC4)c(O)ccc3c2=O)c1`, the activation is -14.3% (inactive).

For `CCOc1cccc(C(=O)Nc2nnc(S(=O)(=O)N(C)c3ccc(C)cc3)s2)c1`, the activation was 63.1% (active). Under `Cc1ccccc1Cn1nc(C)c(NC(=O)c2cc(-c3ccc(F)cc3)on2)c1C` stands 6.09% (inactive); under `Cn1c(C(=O)Nc2cccc(C(F)(F)F)c2)cc2c(=O)n3ccccc3nc21`, 4.29% (inactive); under `CCOCCCNC(=O)c1cn(CC)c2ccc(S(=O)(=O)N3CCc4ccccc4C3)cc2c1=O`, 3.07% (inactive). Under `CCOc1ccccc1NC(=O)Cn1c(=O)n(Cc2ccccc2)c(=O)c2c(C)c(C(=O)N(C)C)sc21` stands -24.5% (inactive); under `Cc1c(NC(=O)Nc2ccc(F)c(Cl)c2)c(=O)n(-c2ccccc2)n1C`, -8.62% (inactive); under `O=C(Nc1nnc(S(=O)(=O)N2CCCCCC2)s1)c1cccc(Br)c1`, 115% (active). The figure for `Cc1ccc(Cl)cc1N(C)C(=O)C1CCCN(c2ncnc3onc(-c4ccc(F)cc4)c23)C1` (stereo not given) is -22% (inactive); for `CCN(CCCNC(=O)c1cc2cc3cc(OC)ccc3nc2s1)c1ccccc1` it is -15.5% (inactive). Take `CC(C)Cn1c(=O)c2ccccc2n2c(-c3cccc(Cl)c3)nnc12`: the activation is -0.202% (inactive). `CCCCNC(=O)c1cc(-c2ccc(Cl)c(Cl)c2)on1`: the activation is 8.61% (inactive). The figure for `CCn1cc(C(=O)NCc2ccc(C)cc2)c(=O)c2cc(S(=O)(=O)N3CCc4ccccc4C3)ccc21` is 70.1% (active). Under `CCc1ccc(NC(=O)Cn2c(=O)n(CCC(=O)NCc3ccc4c(c3)OCO4)c(=O)c3ccccc32)cc1` stands -4.89% (inactive). Regarding `COc1ccc(-c2nc(CCNC(=O)c3ccc(Br)o3)cs2)cc1`, the activation is 6.04% (inactive).

Turning to `Cc1ccc(OCC(=O)Nc2ccc(Cl)c(-c3nc4ccccc4[nH]3)c2)cc1C`, the activation was 70.6% (active). Under `COc1ccc(CCC(=O)NCc2ccc3c(c2)CCN3C(=O)c2ccc(F)cc2)cc1` stands -17.6% (inactive); under `COc1cccc(C(=O)NC2(C(F)(F)F)C(=O)Nc3c2c(=O)[nH]c(=O)n3-c2ccc(C)cc2)c1` (stereo not given), -5.74% (inactive). With `COc1ccc(OC)c(NC(=O)CSc2nc3ccccc3nc2N2CCCCC2)c1`, the activation is -20.5% (inactive).

Consider `Cc1ccc(Cl)cc1N1CCN(S(=O)(=O)c2cc3[nH]c(=O)c(=O)[nH]c3cc2C)CC1`, for which the activation is 97% (active). Under `CCOCCn1ccc2c(OCC(=O)NCc3ccc(C)cc3)cccc2c1=O` stands -7.09% (inactive); under `CCC(=O)N1CCc2cc(Br)cc(S(=O)(=O)NCc3ccc(Cl)cc3)c21`, 19.3% (inactive). Take `COc1ccc(CNC(=O)Cc2coc3ccc(C(C)C)cc23)cc1`: the activation was -15.8% (inactive). The figure for `Cc1cccc(Nc2cc(C)nc(-n3nc(C)cc3C)n2)c1` is -20.8% (inactive). On to `CCCCN(C)CCCNC(=O)CN1N=C(c2ccc(OC)cc2)CCC1=O`, for which the activation is 11.3% (inactive). Regarding `O=C(Nc1ccccc1Br)c1cc(CN2CCCC2)on1`, the activation was -9.24% (inactive). Regarding `O=C(Nc1nc2c(s1)CCCC2)c1ccccc1F`, the activation was -7.97% (inactive). Under `COc1ccc(Cl)cc1N(C)C(=O)c1cc2c(=O)oc3ccc(C)cc3c2s1` stands 29.1% (inactive); under `Cn1nnnc1SCCNCc1ccc(Cl)c(Cl)c1`, -5.94% (inactive). As for `Cc1oc2ccc(O)c(CN3CCOCC3)c2c1C(=O)Nc1cccc(Cl)c1C`, the activation is 18.4% (inactive).

Take `COc1cccc(C(=O)Nc2nnc(S(=O)(=O)N3CCOCC3)s2)c1`: the activation was 69.6% (active). The figure for `O=C(CC1Oc2ccc(Cl)cc2NC1=O)NCc1ccccc1` (stereo not given) is -14.9% (inactive). The figure for `O=C(NCCc1csc(-c2ccc(C(F)(F)F)cc2)n1)C(=O)Nc1ccc(F)c(Cl)c1` is -7.23% (inactive); for `Cc1nn(Cc2ccc(F)cc2)c(C)c1NC(=O)c1cc(CC(C)C)on1` it is 86.4% (active); for `COc1cccc(CNc2nccn(-c3ccc(OC)c(OC)c3)c2=O)c1` it is -0.901% (inactive).

Regarding `COc1ccc(-n2ccnc(NCCc3ccc(Cl)cc3)c2=O)cc1OC`, the activation was 105% (active). Consider `COc1ccc2c(c1)c(N1CCCC1=O)c(C(=O)Nc1ccc(OC)c(Cl)c1)n2C`, for which the activation was 3.27% (inactive). Turning to `Cc1ccc(-n2c(=O)c3cccnc3n2CC(=O)Nc2ccccc2C(F)(F)F)cc1C`, the activation is -16.8% (inactive). The figure for `Cc1ccc(C)c(N2CCN(C(=O)Cn3nc(C)c4sc5ccccc5c4c3=O)CC2)c1` is -8.71% (inactive). `O=C(CSc1oc(-c2ccccc2)nc1S(=O)(=O)c1ccc(Br)cc1)NC1CCCCC1`: the activation was -14.8% (inactive). The figure for `CCn1cc(CCC(=O)NCc2ccc(F)cc2)c2ccccc21` is -18.2% (inactive); for `COc1ccc(C(=O)Nc2ccc(-n3nncc3-c3ccccc3)cc2)cc1OC` it is -15.2% (inactive). In the case of `COc1ccc(-c2c(C)c3ccc(O)c(CN4CCCC4)c3oc2=O)cc1OC`, the activation is -5.21% (inactive). In the case of `Cc1ccccc1OCc1ccc(-c2nc(C#N)c(N3CCCCC3)o2)o1`, the activation is -28.2% (inactive). As to `CCOC(=O)c1c(NC(=O)COc2cc(C)ccc2C(C)C)sc(C)c1C`, the activation is -11% (inactive). Take `CCC(=O)N1CCc2cc(S(=O)(=O)NC(CC(C)C)C(=O)NCCc3cccc(C)c3)ccc21` (stereo not given): the activation was 64.6% (active).

As for `CC(C)C(=O)Nc1nc2c(s1)CC(C(C)(C)C)CC2` (stereo not given), the activation is 63.2% (active).

For the molecule `C=Cc1ccc(Cn2c(C(=O)OC)cc3sc(C)cc32)cc1`, the activation is -21.6% (inactive).

Take `CCCCC12CN3CC(C)(CN(C1)C3c1ccc(O)c(OC)c1)C2=O` (stereo not given): the activation was -20.2% (inactive). The figure for `Oc1c(C(c2ccccc2Cl)N2CCOCC2)sc2nc(-c3ccco3)nn12` (stereo not given) is -11.9% (inactive). In the case of `O=C(O)CCCc1ccccc1`, the activation was 6.7% (inactive). For the molecule `Cc1cc(N2CCN(c3cccc(C(F)(F)F)c3)CC2)n2nc(-c3ccccc3)nc2n1`, the activation is -14.2% (inactive). With `CCn1cc(C(=O)NCc2ccccc2)c(=O)c2cc(S(=O)(=O)N3CCCCC3)ccc21`, the activation is 0.542% (inactive). `CCCn1ccc2c(OCC(=O)NCc3ccc(F)cc3)cccc2c1=O`: the activation is 76.6% (active). The figure for `Cn1c(=O)n(C)c2cc(NS(=O)(=O)c3ccc(F)cc3)ccc21` is 7.69% (inactive); for `COc1ccc2cc(-c3nc(Cl)c4c5c(sc4n3)CC(C)CC5)c(=O)oc2c1` (stereo not given) it is -14.3% (inactive); for `COc1ccc(CNC(=O)CCc2c(C)nn(-c3ccc(N4CCCC4)nn3)c2C)cc1` it is -8.15% (inactive). The figure for `CCc1nc2c(cnn2-c2ccc(C)cc2)c(=O)n1-c1ccc(C)cc1` is -4.43% (inactive); for `Cc1cc(F)ccc1NC1(c2ccccc2)C(=O)c2ccccc2C1=O` it is -74.1% (inactive). The figure for `CCc1nn(CCCN2CCN(c3cccc(Cl)c3)CC2)c(=O)n1CCOc1ccccc1` is 89.4% (active). For `CCOC(=O)c1ccc(CN(Cc2ccccc2)S(=O)(=O)c2ccc(Cl)cc2)cc1`, the activation is -16.7% (inactive). Under `Cc1ccccc1CNC(=O)Cn1c(C)c2cnn(-c3ccccc3)c(=O)c2c1C` stands -12.3% (inactive). Under `CCC1CCCCN1Cc1c(O)ccc2c(=O)c(Oc3ccccc3Cl)c(C(F)(F)F)oc12` (stereo not given) stands 102% (active); under `COc1ccccc1-c1cc2nc(C)c(CCC(=O)O)c(C)n2n1`, -0.841% (inactive).

For the molecule `COc1cccc(-c2cc(C(=O)Nc3ccc(C)cc3)[nH]n2)c1`, the activation is 64.6% (active). As for `CCOC(=O)C1CCCN(CC(=O)Nc2cc(C)c3c(=O)oc4ccccc4c3n2)C1` (stereo not given), the activation was -11.1% (inactive). With `Cc1ccc(S(=O)(=O)N2CCCc3cc(NS(=O)(=O)c4cc(C)ccc4C)ccc32)cc1`, the activation was -16.6% (inactive).
